Assay outcomes deposited in PubChem by Sanford-Burnham Center for Chemical Genomics.
Many of the other results were omitted from the sample, so hits are more common in it than they were.
Artemis inh = Artemis (human) endonuclease inhibition; Q96SD1; recombinant Artemis, quenched FAM hairpin cleavage fluorescence; inhibition, % at 10 µM; hit rate 0.78% among 30,000; AID 686954;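 active = at 10 µM dose, at least 30% inhibition, measured as corrected fluorescence normalized to stimulator and neutral control wells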
* hit, by the source's call.

How did COC(=O)c1cc(C#N)c(NCc2ccccc2)nc1C do in these assays?
Artemis inh: 4

What do the screens show for `COc1ccc2nc(-c3cccc(N)c3)[nH]c2c1`?
Artemis inh: 1

Results for C/C(Cl)=C/Cn1c(=O)c2c(nc(Br)n2Cc2ccccc2)n(C)c1=O ?
Artemis inh: 6

What do the screens show for `COc1ccc(C2CC(=O)c3cnc(NC(=O)c4ccccc4)nc3C2)c(OC)c1` (stereo unspecified)?
Artemis inh: 25

What do the screens show for `Oc1c(C(Nc2ccccn2)c2ccccn2)ccc2cccnc12` (stereo unspecified)?
Artemis inh: 38*

Results for Cc1ccc(C(=O)CCNc2ccc(Cl)cc2)o1 ?
Artemis inh: -7

Results for CC(C)CC(=O)NC1(C(F)(F)F)C(=O)Nc2c1c(=O)n(C)c(=O)n2C (stereo unspecified) ?
Artemis inh: -2

Results for O=C(c1ccccc1-c1nc2ccccc2[nH]1)N1CCCCC1 ?
Artemis inh: 0

How did Cc1c(-c2nc(N)nc(Nc3ccccc3)n2)oc2ccccc12 do in these assays?
Artemis inh: 52*

Results for CCN1CCc2nc(NC(=O)CC(c3ccccc3)c3ccccc3)sc2C1 ?
Artemis inh: 39*

How did Cc1[nH]n(-c2ccccc2)c(=O)c1C=Nc1cnc2ccccc2c1 do in these assays?
Artemis inh: 0

How did O=C(c1ccccc1)c1nn(-c2ccccc2)c(=O)cc1C(F)(F)F do in these assays?
Artemis inh: -4

What do the screens show for `COC(=O)CCCCCc1ccc(C(C)=O)s1`?
Artemis inh: 3

What do the screens show for `O=C(/C=C/c1ccco1)NC(=S)Nc1ccc(Cl)cn1`?
Artemis inh: -4

What do the screens show for `CCOc1ccc2nc(NC(=O)C(CCSC)NS(=O)(=O)c3cccs3)sc2c1` (stereo unspecified)?
Artemis inh: -1

Results for Cc1ccc(Nc2cc(C)nn2-c2nc(C)cc(=O)[nH]2)cc1 ?
Artemis inh: 35*

How did CCc1ccc(OCC(=O)N2CCN=C2c2ccccc2)cc1 do in these assays?
Artemis inh: 6

How did Cc1cc(NC(=O)Cn2c(C)nc3ccccc3c2=O)ccc1Br do in these assays?
Artemis inh: -8

What do the screens show for `O=C(N/N=C/c1ccc(-c2ccc(S(=O)(=O)Nc3ncccn3)cc2)o1)c1cc2ccccc2cc1O`?
Artemis inh: 33*

Results for CSc1ncc2c(n1)-c1cc(C)ccc1SC2 ?
Artemis inh: 12

Results for Cc1ccc(C)n1-c1ccc(-c2nnc3n2CCCCC3)s1 ?
Artemis inh: 11

Results for COc1ccccc1S(=O)(=O)Nc1ccc(-c2nnc3n2CCCCC3)cc1 ?
Artemis inh: -4

How did O=C(NNC(=O)c1cc(O)c(O)c(O)c1)NC1CCCCC1 do in these assays?
Artemis inh: 31*

How did Cc1ccc(C(C)C)cc1OCCOCCN1CCCC1 do in these assays?
Artemis inh: 4

How did CC(C)[C@H](NC(=O)Nc1ccc(Oc2ccccc2)cc1)C(=O)O do in these assays?
Artemis inh: 3

What do the screens show for `N#Cc1ccc(-n2nccc2-c2cnc3n(c2=O)CCS3)cc1`?
Artemis inh: -1

Results for c1ccc2c(c1)OCC(c1csc3ncnc(N4CCCC4)c13)O2 (stereo unspecified) ?
Artemis inh: 4

What do the screens show for `COc1ccc(-c2nnc(SC(C)C(=O)Nc3c(C)n(C)n(-c4ccccc4)c3=O)o2)cc1` (stereo unspecified)?
Artemis inh: 0

What do the screens show for `O=C(N/N=C/C1C(c2ccccc2)C1(Cl)Cl)c1cccc(Br)c1` (stereo unspecified)?
Artemis inh: 10

How did O=C(COC(=O)C1CC(=O)N(c2ccc3c(c2)OCCO3)C1)Nc1ccc2c(c1)CCC2 (stereo unspecified) do in these assays?
Artemis inh: -7

Results for CCOC(=O)N1CCN(c2cc(NCCC(=O)O)c3c4c(onc24)-c2ccccc2C3=O)CC1 ?
Artemis inh: 33*

What do the screens show for `CC1CCCCN1C(=O)c1ccc(S(=O)(=O)N2CCCCC2C)cc1` (stereo unspecified)?
Artemis inh: -3

Results for COc1ccc(C(=O)/C=C/N(C)C)cc1OC ?
Artemis inh: 3

How did CSc1cccc(NC(=O)CN(c2cc(C)ccc2C)S(C)(=O)=O)c1 do in these assays?
Artemis inh: 0

What do the screens show for `Cc1cc(N2C(=O)C(O)=C(C(=O)c3ccc(C)o3)C2c2cccs2)no1` (stereo unspecified)?
Artemis inh: 16

Results for C(=N\N1CCN(C2c3ccccc3-c3ccccc32)CC1)/c1ccccn1 ?
Artemis inh: 32*

Results for C=CCSc1nnc(-c2ccccc2N=Cc2c(C)[nH]n(-c3ccccc3)c2=O)c(=O)[nH]1 ?
Artemis inh: -2

What do the screens show for `Cc1[nH]n2c(=O)c3c(nc2c1-c1ccc(Cl)cc1)CCC3`?
Artemis inh: 8

Results for CC(C)CC(C(=O)Nc1oc(-c2ccco2)c(-c2ccco2)c1C#N)N1C(=O)c2ccccc2C1=O (stereo unspecified) ?
Artemis inh: 21

How did Cc1c(Cl)cccc1Nc1nc(N)nc(CN2CCCCCC2)n1 do in these assays?
Artemis inh: 4

Results for COCCNC(=O)c1c(N)n(CCC2=CCCCC2)c2nc3ccccc3nc12 ?
Artemis inh: 11

How did O=S(=O)(c1ccc2nc(-c3ccco3)c(-c3ccco3)nc2c1)N1CCOCC1 do in these assays?
Artemis inh: 28
